The term viability denotes a read-out of living cells in per cent, often relative to untreated cells.

Assay [1] has as its target Aldehyde dehydrogenase, mitochondrial (Homo sapiens) (UniProt P05091). The experiment in a line: qHTS for Inhibitors of the Aldehyde Dehydrogenase Family (ALDH2) Primary screen (AID 2061308).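 Note: plate controls were vehicle for no effect and reference inhibitor for full effect; nearly all actives have a fitted effect of over 55% in size.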 A general note: qHTS replaces the single test concentration by a dilution series.
Assay [2] addresses Retinaldehyde dehydrogenase 3 (Homo sapiens) (UniProt P47895). As to the kind of experiment: qHTS for Inhibitors of the Aldehyde Dehydrogenase Family (ALDH1A3) Primary screen (AID 2061315).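 Note: plate controls were DMSO vehicle for no effect and reference inhibitor for full effect.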
In assay [3] the target is Aldehyde dehydrogenase 1A1 (Homo sapiens) (UniProt P00352). As to the kind of experiment: qHTS for Inhibitors of the Aldehyde Dehydrogenase Family (ALDH1A1) Confirmatory screens (AID 2061316). Note: potency is the fitted concentration of half-maximal effect; nearly all actives have a fitted effect of over 65% in size.
Assay [4] is described as follows: BET inhibitor-based combinations targeting novel dependencies in MECOM-rearranged (r) AML: SET-2 cell line (AID 2202231).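 For viability: plate controls were DMSO treated cells for no effect and wells without cells for full effect.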 Note: nearly all actives have a fitted effect of over 35% in size. Note: potency is the fitted concentration of half-maximal effect. The following applies: SET-2 AML cells viability, CellTiter-Glo luminescence, 48 h; viability: stronger effect = lower value, concentration not given here. The procedure, abridged: (§1)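 500 cells/well; 11-pt dose curve; 48 h, standard incubator; CellTiter-Glo luminescence after 15 min RT; DMSO/empty-well normalization; AUC plus Z-AUC (mean-centered within each line).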

Assay [5] is described as follows: BET inhibitor-based combinations targeting novel dependencies in MECOM-rearranged (r) AML: OCI-AML3 cell line (AID 2202232). Note: nearly all actives have a fitted effect of over 35% in size. Note: potency is the fitted concentration of half-maximal effect. The following applies: Potency: OCI-AML3 viability. The procedure, abridged: as §1
Assay [6] is described as follows: BET inhibitor-based combinations targeting novel dependencies in MECOM-rearranged (r) AML: MV-4-11 cell line (AID 2202233). Note: potency is the fitted concentration of half-maximal effect; nearly all actives have a fitted effect of over 45% in size. The gist of the method: (§2)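 Cells were plated at 500 per well and exposed to each drug across an 11-point dose range for 48 hr at standard incubator conditions. Viability was read by CellTiter-Glo luminescence, and activity was expressed as AUC and per-cell-line Z-transformed AUC.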

A short description of assay [7]: BET inhibitor-based combinations targeting novel dependencies in MECOM-rearranged (r) AML: UCSD-AML1 cell line (AID 2202235). Note: nearly all actives have a fitted effect of over 40% in size. Note: potency is the fitted concentration of half-maximal effect. The procedure, abridged: as §2
Assay [8] is described as follows: BET inhibitor-based combinations targeting novel dependencies in MECOM-rearranged (r) AML: AML-191 cell line (AID 2202236; note: potency is the fitted concentration of half-maximal effect; nearly all actives have a fitted effect of over 35% in size). The gist of the method:
as §1

A short description of assay [9]: BET inhibitor-based combinations targeting novel dependencies in MECOM-rearranged (r) AML: AML-194 cell line (AID 2202237; note: nearly all actives have a fitted effect of over 40% in size; note: potency is the fitted concentration of half-maximal effect). The gist of the method:
as §1

Assay [10] in a line: BET inhibitor-based combinations targeting novel dependencies in MECOM-rearranged (r) AML: HNT-34 cell line (AID 2202234). Note: potency is the fitted concentration of half-maximal effect; nearly all actives have a fitted effect of over 35% in size. The gist of the method: as §2

Inconclusive results are not listed. Values without a mark were called inactive. Activity calls are given as the source filed them. Calls come from the whole dose curve; as a rule, active = well fitted curve in the direction sought with a large enough effect; inconclusive = small, poorly fitted or top-dose-only effect, or another doubt; inactive = no such curve, though single readings can be large; an effect the other way counts as inactive or inconclusive.

Regarding `Cc1cc(C)nc(NC(=S)N2CCN(c3ccccc3C#N)CC2)c1`, the Potency entry in assay [1] and in [2] was “inactive” in each case.
For the compound `Fc1ccc(NC(=S)Nc2nnc(-c3ccncc3)s2)cc1C(F)(F)F`, the Potency result in [1] and in [2] was “inactive” throughout. The Potency in assay [3] is 5.04 µM (active).
In the case of `Cn1nnnc1Sc1ncnc2scc(-c3cccc(N)c3)c12`, the Potency result in [1] and in assay [2] was “inactive” throughout. For the same compound, the Potency in [3] is 22.5 µM (active).
Consider `Nc1[nH]nc2nnc(-c3c(-c4ccccc4)nn4ccccc34)cc12`, for which the Potency entry in [1], in assay [2], in assay [7] and in [9] was “inactive” in each case. Besides, the viability in [4] was 111%. Besides, the Potency in [5] was 14.8 µM (active); in [6], 10.5 µM (active); in assay [8] it was 18.6 µM (active).
As for `O=c1c2ccccc2nc2sc(Nc3ccc4c(c3)OCO4)nn12`, the Potency result in [1] and in assay [2] was “inactive” throughout. Further, the Potency in assay [3] is 5.04 µM (active).
Consider `COc1cc(Nc2ncc(F)c(Nc3ccc4c(n3)N(COP(=O)(O)O)C(=O)C(C)(C)O4)n2)cc(OC)c1OC`, for which the Potency entry in assay [1], in assay [2] and in assay [5] was “inactive” in each case. Also, the Potency in assay [4] was 13.2 µM (active); in assay [6] it was 0.833 µM (active); in assay [10], 2.09 µM (active); in assay [7], 2.63 µM (active); in assay [8], 3.72 µM (active).
For the compound `CNS(=O)(=O)c1ccc2c(c1)/C(=C/c1[nH]c3c(c1CCCN1CCN(C)CC1)CCCC3)C(=O)N2`, the Potency entry in assay [1] and in [2] was “inactive” each time. For the same compound, the Potency is 18.6 µM (active) in assay [4]; 18.6 µM (active) in assay [5]; 1.18 µM (active) in assay [6]; 14.8 µM (active) in assay [8]; 13.2 µM (active) in assay [9].
Turning to `C[C@H]1[C@H](O)O[C@@H]2O[C@@]3(C)CC[C@H]4[C@H](C)CC[C@@H]1[C@@]24OO3`, the Potency entry in assay [1] and in assay [2] was “inactive” in each case. Further, the Potency in assay [4] was 1.32 µM (active); in assay [5] it was 1.18 µM (active); in assay [6], 0.662 µM (active); in assay [10], 1.18 µM (active); in assay [7] it was 3.32 µM (active); in assay [8] it was 2.95 µM (active). Besides, the Potency in assay [9] was 4.68 µM (active).

(Values after PubChem BioAssay (NCATS).)
